Measurements as given in PubChem BioAssay AID1159580 (chemical genetic matrix, 2015).
Where “and” joins values, the source holds several entries; their conditions need not be identical. Identical values can stand only once. The campaign covered roughly 5,500 compounds. About 2,000 (36%) were called active. Another 18% or so got no clear call; they are omitted. Cut-off read from the data, not from the text of the source: active = normalized growth mostly below about 0.91 (no sharp cut-off); inconclusive = no clear call, values can overlap the other calls; inactive = mostly above about 0.92. Some of the results follow.

Assay: chemical genetic growth profiling, strain panel (AID 1159580);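 note: tested at 20 µM; growth read once vehicle control cultures reached saturation at 30 °C; 1 = growth at the plate median or of vehicle wells; lower values mean less growth of the strain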
Conditions: S. cerevisiae deletion strains, growth OD

Measured: normalized growth

COC(=O)C[C@H]1C2(C)CC34OC5(C)O[C@@]6([C@H](OC(C)=O)C(OC(C)=O)[C@]7(C)C(/C(=C(/O)C(C)C)C(=O)O[C@H]7c7ccoc7)[C@@]6(O5)[C@H](OC(C)=O)[C@@]3(O)C2OC(=O)C(C)C)[C@]14C (stereo partly drawn)
inactive: locus YAL021C, strain ccr4, active compounds read low 1.01 | locus YAL026C, strain drs2, active compounds read low 0.995 | locus YAL030W, strain snc1, active compounds read low 0.997 | locus YBL061C, strain skt5, active compounds read low 1.01 | locus YBR009C, strain hhf1, active compounds read low 1.01 | locus YBR021W, strain FUR4, active compounds read low 1.06 | locus YBR023C, strain chs3, active compounds read low 1 | locus YBR171W, strain sec66, active compounds read low 0.994 | locus YBR229C, strain ROT2, active compounds read low 0.955 | locus YBR231C, strain swc5, active compounds read low 1 | locus YBR279W, strain paf1, active compounds read low 0.996 | locus YCL011C, strain gbp2, active compounds read low 0.989 | locus YCL016C, strain dcc1, active compounds read low 1.02 | locus YCL029C, strain bik1, active compounds read low 1.01 | locus YCL061C, strain MRC1, active compounds read low 1 | locus YCL069W, strain vba3, active compounds read low 0.998 | locus YCR088W, strain abp1, active compounds read low 0.992 | locus YDL005C, strain med2, active compounds read low 0.982 | locus YDL035C, strain GPR1, active compounds read low 0.976 | locus YDL040C, strain nat1, active compounds read low 0.978 | locus YDL074C, strain BRE1, active compounds read low 0.986 | locus YDL101C, strain DUN1, active compounds read low 1 | locus YDL134C, strain PPH21, active compounds read low 1.02 | locus YDL185W, strain tfp1, active compounds read low 0.956 | locus YDL192W, strain arf1, active compounds read low 0.986 | locus YDR001C, strain nth1, active compounds read low 1 | locus YDR069C, strain doa4, active compounds read low 1 | locus YDR101C, strain arx1, active compounds read low 1 | locus YDR137W, strain rgp1, active compounds read low 0.953 | locus YDR159W, strain sac3, active compounds read low 0.975 | locus YDR162C, strain NBP2, active compounds read low 0.973 | locus YDR195W, strain ref2 0.959 | locus YDR297W, strain sur2, active compounds read low 1.02 | locus YDR318W, strain mcm21, active compounds read low 0.994 | locus YDR334W, strain swr1, active compounds read low 0.991 | locus YDR335W, strain msn5, active compounds read low 0.993 | locus YDR388W, active compounds read low 0.994 | locus YDR392W, strain spt3, active compounds read low 1.05 | locus YDR502C, strain sam2, active compounds read low 1.03 | locus YEL003W, strain gim4, active compounds read low 0.995 | locus YEL037C, strain rad23, active compounds read low 0.997 | locus YEL061C, strain CIN8 (second series), active compounds read low 0.994 | locus YEL061C, strain CIN8, active compounds read low 1 | locus YER015W, strain faa2, active compounds read low 1.01 | locus YER016W, strain bim1, active compounds read low 0.981 | locus YER110C, active compounds read low 0.992 | locus YER111C, strain swi4, active compounds read low 0.985 | locus YER155C, strain BEM2 (second series), active compounds read low 1.01 | locus YER155C, strain BEM2, active compounds read low 1.01 | locus YER167W, strain BCK2, active compounds read low 0.99 | locus YFR010W, strain ubp6, active compounds read low 0.982 | locus YGL078C, strain dbp3, active compounds read low 0.98 | locus YGL086W, strain mad1, active compounds read low 1.01 | locus YGL167C, strain pmr1, active compounds read low 0.995 | locus YGL173C, strain kem1, active compounds read low 0.997 | locus YGL227W, strain vid30, active compounds read low 0.987 | locus YGL240W, strain doc1, active compounds read low 0.975 | locus YGL248W, strain PDE1, active compounds read low 0.997 | locus YGL253W, strain hxk2, active compounds read low 0.975 | locus YGR078C, strain PAC10, active compounds read low 1 | locus YGR135W, strain pre9, active compounds read low 1.06 | locus YGR252W, strain gcn5, active compounds read low 1.04 | locus YHR013C, strain ard1, active compounds read low 1 | locus YHR027C, strain rpn1, active compounds read low 1.02 | locus YHR030C, strain SLT2, active compounds read low 0.947 | locus YHR079C, strain IRE1 (second series), active compounds read low 0.997 | locus YHR079C, strain IRE1, active compounds read low 0.983 | locus YHR094C, strain hxt1, active compounds read low 0.998 | locus YHR129C, strain ARP1, active compounds read low 1 | locus YHR142W, strain chs7, active compounds read low 1 | locus YHR200W, strain rpn10, active compounds read low 0.996 | locus YIL066C, strain RNR3, active compounds read low 0.963 | locus YIL073C, strain SPO22, active compounds read low 0.966 | locus YIL125W, strain kgd1, active compounds read low 1 | locus YIR030C, strain dcg1, active compounds read low 1 | locus YJL092W, strain hpr5, active compounds read low 0.997 | locus YJL095W, strain BCK1 (second series), active compounds read low 1 | locus YJL095W, strain BCK1, active compounds read low 1.02 and 0.966 | locus YJL115W, strain asf1, active compounds read low 0.989 | locus YJL129C, strain trk1, active compounds read low 0.975 | locus YJL134W, strain LCB3, active compounds read low 0.994 | locus YJL154C, strain vps35, active compounds read low 1 | locus YJL164C, strain tpk1, active compounds read low 1.01 | locus YJL166W, strain qcr8, active compounds read low 0.983 | locus YJL168C, strain set2, active compounds read low 1.01 | locus YJL187C, strain SWE1 (second series), active compounds read low 1.01 | locus YJL187C, strain SWE1, active compounds read low 1.01 | locus YJR066W, strain TOR1, active compounds read low 0.928 | locus YJR075W, strain HOC1, active compounds read low 1.02 | locus YKL009W, strain mrt4, active compounds read low 0.979 | locus YKL068W, active compounds read low 0.986 | locus YKL160W, strain elf1, active compounds read low 1.01 | locus YKR001C, strain vps1, active compounds read low 1 | locus YKR026C, strain gcn3, active compounds read low 0.995 | locus YKR091W, strain srl3, active compounds read low 0.996 | locus YLL001W, strain dnm1, active compounds read low 1.02 | locus YLL026W, active compounds read low 0.987 | locus YLL041C, strain sdh2, active compounds read low 0.988 | locus YLR027C, strain aat2, active compounds read low 1 | locus YLR039C, strain RIC1, active compounds read low 0.863 | locus YLR058C, strain SHM2, active compounds read low 0.987 | locus YLR102C, strain apc9, active compounds read low 1 | locus YLR113W, strain HOG1, active compounds read low 1.01 | locus YLR221C, strain rsa3, active compounds read low 0.992 | locus YLR258W, strain gsy2, active compounds read low 1.01 | locus YLR262C, strain YPT6 (second series), active compounds read low 0.924 | locus YLR268W, strain sec22, active compounds read low 0.986 | locus YLR320W, strain mms22, active compounds read low 0.988 | locus YLR342W, strain FKS1, active compounds read low 0.996 | locus YLR357W, strain rsc2, active compounds read low 0.997 | locus YLR370C, strain arc18, active compounds read low 0.99 | locus YLR371W, strain rom2, active compounds read low 0.99 | locus YLR384C, strain iki3, active compounds read low 0.994 | locus YLR418C, strain cdc73, active compounds read low 1.07 | locus YML016C, strain PPZ1, active compounds read low 0.995 | locus YML032C, strain rad52, active compounds read low 0.982 | locus YML120C, strain ndi1, active compounds read low 0.995 | locus YML124C, strain tub3, active compounds read low 1.01 | locus YMR058W, strain fet3, active compounds read low 1.01 | locus YMR078C, strain ctf18, active compounds read low 0.998 | locus YMR125W, strain sto1, active compounds read low 1.01 | locus YMR129W, active compounds read low 0.997 | locus YMR205C, strain PFK2, active compounds read low 0.992 | locus YMR223W, strain ubp8, active compounds read low 1.02 | locus YMR231W, strain pep5, active compounds read low 0.957 | locus YMR263W, strain SAP30, active compounds read low 0.992 | locus YMR307W, strain GAS1, active compounds read low 0.926 | locus YNL067W, strain RPL9B, active compounds read low 1.02 | locus YNL071W, strain lat1, active compounds read low 0.998 | locus YNL153C, strain GIM3, active compounds read low 1.02 | locus YNL183C, strain NPR1, active compounds read low 0.954 | locus YNL209W, strain ssb2, active compounds read low 0.994 | locus YNL233W, strain BNI4, active compounds read low 1.04 | locus YNL248C, strain rpa49, active compounds read low 0.989 | locus YNL250W, strain rad50, active compounds read low 0.987 | locus YNL271C, strain bni1, active compounds read low 0.999 | locus YNL298W, strain CLA4, active compounds read low 0.994 | locus YNL307C, strain MCK1, active compounds read low 1.01 | locus YNL322C, strain KRE1 (second series), active compounds read low 0.982 | locus YNR049C, strain mso1, active compounds read low 0.994 | locus YNR052C, strain pop2, active compounds read low 1.02 | locus YOL012C, strain htz1 1.3 | locus YOL147C, strain pex11, active compounds read low 1.01 | locus YOR001W, strain rrp6, active compounds read low 0.947 | locus YOR061W, strain CKA2, active compounds read low 0.962 | locus YOR069W, strain VPS5, active compounds read low 1 | locus YOR070C, strain gyp1, active compounds read low 0.987 | locus YOR080W, strain dia2, active compounds read low 0.977 | locus YOR083W, strain WHI5, active compounds read low 1.02 | locus YOR106W, strain vam3, active compounds read low 1.01 | locus YOR136W, strain idh2, active compounds read low 1 | locus YOR144C, strain elg1, active compounds read low 1 | locus YOR184W, strain ser1, active compounds read low 0.987 | locus YOR231W, strain MKK1, active compounds read low 0.981 | locus YOR265W, strain rbl2, active compounds read low 0.994 | locus YOR270C, strain vph1, active compounds read low 0.87 | locus YOR290C, strain snf2, active compounds read low 0.979 | locus YOR316C, strain cot1, active compounds read low 1.01 | locus YPL051W, strain arl3, active compounds read low 0.999 | locus YPL078C, strain atp4, active compounds read low 1.01 | locus YPL106C, strain sse1, active compounds read low 1.06 | locus YPL240C, strain hsp82, active compounds read low 0.99 | locus YPL256C, strain CLN2, active compounds read low 0.98 | locus YPR119W, strain clb2, active compounds read low 0.997 | locus YPR141C, strain kar3, active compounds read low 0.969 | locus YPR163C, strain tif3, active compounds read low 1.01 | locus YPR167C, strain met16, active compounds read low 0.993 | strain wtn01, active compounds read low 1
